The text below walks through data of PubChem BioAssay AID651636 (Sanford-Burnham Center for Chemical Genomics, 2012).

The campaign covered roughly 360,000 compounds. About 3,000 (0.83%) were called active. Cut-off read from the data, not from the text of the source: active = inhibition above about 38%; inactive = the rest. Shown is part of a subset that was picked to be rich in actives.

In this test the target is G-protein coupled receptor 183 (Homo sapiens) (UniProt P32249). The experiment in a line: blockers of oxysterol-driven EBI2 arrestin signaling – cell-based, luminescence, 7a,25-OHC stimulation, uHTS, primary screen (AID 651636).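 Note: enzyme fragment complementation signal reports receptor beta-arrestin coupling in cells; 0% = agonist plus DMSO wells and 100% = wells without agonist.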 The following applies: EBI2 beta-arrestin recruitment, 7a,25-OHC stimulated, at 5 µM, hits give high values. (Recruitment of arrestin is a read-out of receptor activation apart from second messengers.)
G-protein coupled receptor 183 (Homo sapiens), sequence (P32249 whole entry, looked up, the tested form may be a part): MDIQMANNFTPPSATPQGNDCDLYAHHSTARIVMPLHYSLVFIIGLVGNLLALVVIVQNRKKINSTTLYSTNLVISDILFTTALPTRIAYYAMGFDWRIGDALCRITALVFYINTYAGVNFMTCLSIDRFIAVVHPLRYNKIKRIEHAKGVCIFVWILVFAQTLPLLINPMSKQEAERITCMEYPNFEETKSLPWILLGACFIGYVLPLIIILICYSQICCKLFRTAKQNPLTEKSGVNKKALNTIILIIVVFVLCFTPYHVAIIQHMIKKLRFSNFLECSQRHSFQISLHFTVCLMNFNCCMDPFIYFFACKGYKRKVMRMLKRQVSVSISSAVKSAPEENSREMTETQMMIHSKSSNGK
What is called inhibition is the drop in the measured response relative to a control, in per cent. For `O=C(CSc1nnnn1C1CCCC1)Nc1ccc2c(c1)OCCO2`, the inhibition is 0.834% (inactive).
With `CCOC(=O)/C=C/CN(C(=O)OC(C)(C)C)S(=O)(=O)N1CC=CC1`, the inhibition is 0.259% (inactive).
The result for `CC(C)CCN1CCN(C/C=C/c2ccco2)CC1CCO` (centres undefined) reads 2.4% (inactive); that for `CCCC1CCC(=NNC(=S)NCCc2ccccc2)CC1` (centres undefined), 66.9% (active); that for `COc1ccccc1NC(=O)CSc1nnc(Cc2cccn2C)n1-c1ccc(F)cc1`, 9.51% (inactive).
Regarding `CC(=O)c1ccc(S(=O)(=O)N2CCN(C(=O)/C=C/c3ccc4ccccc4n3)CC2)cc1`, the inhibition is 62.3% (active).
For `CCNC(=S)N1CCC(c2nc3cc(C)c(C)cc3[nH]2)CC1`, the inhibition is -8.84% (inactive).
For the compound `CCCCNC(=S)N/N=C1\CCCCc2ccccc21`, the inhibition is 6.96% (inactive).
As for `CC1(Cc2ccccc2C#N)C(=O)Nc2ccc(-c3ccc4[nH]ccc4c3)cc21` (centres undefined), the inhibition is 47.3% (active).
The result for `CCC1NC(=O)c2cccnc2-n2c1nc1ccc(C)cc1c2=O` (centres undefined) reads -1.36% (inactive); that for `COC(=O)N/N=C/c1c[n+]([O-])c2ccccc2[n+]1[O-]`, -1.98% (inactive); that for `O=C(/C=C/c1cccc([N+](=O)[O-])c1)N1CCN(Cc2ccccc2)CC1`, 53.3% (active).
With `COc1ccc2c(c1)c1nc3n(c(=O)c1n2CC(=O)Nc1ccccc1)CCS3`, the inhibition was 8.84% (inactive).
Regarding `C=CCn1c(C(C)NC(=O)CC)nc2ccccc21` (centres undefined), the inhibition is -24.2% (inactive).
Take `O=C(NCCC1CCCCN1S(=O)(=O)c1ccc(Cl)cc1)C(=O)NCc1ccco1` (centres undefined): the inhibition is 2.6% (inactive).
As to `COc1ccc(O)c(/C=N/N=C/c2cccc([N+](=O)[O-])c2)c1`, the inhibition was 1.28% (inactive).
Then `COc1ccccc1N1CCN(C(=O)c2cc(=O)c3cc(C)cc(C)c3o2)CC1`, with 72.9% (active).
The result for `COc1ccc(C(c2nnnn2C2CCCC2)N2CCN(C/C=C/c3ccccc3)CC2)cc1` (centres undefined) reads 54.1% (active); that for `C/C=C/C=C/C(=O)OCC(=O)Nc1ccc(Cl)cc1`, 1.78% (inactive); that for `CSc1nnc(CNC(=O)c2ccccc2)n1-c1ccc(F)cc1`, -8.06% (inactive).
As for `O=C(Nc1ncc2c(n1)CC(c1ccco1)CC2=O)c1ccc(Cl)cc1` (centres undefined), the inhibition was 41.8% (active).
Take `CCOC(=O)C1=NN(c2ccc(Cl)cc2)/C(=C/C2=NCCc3cc(OC)c(OC)cc32)S1`: the inhibition is 6.84% (inactive).
In the case of `CCCc1cc(=O)[nH]c(SCc2ccc(C#N)cc2)n1`, the inhibition is -20.6% (inactive).
With `CCOc1cc(-c2conc2N)cc(OCC)c1OCC`, the inhibition was 7.1% (inactive).
`CC1CC(C)CN(CCCNC(=O)Cn2ncc3c([nH]c4ccccc43)c2=O)C1` (centres undefined): the inhibition is 5.19% (inactive).
For `O=C(NNC1=C(C(=O)C(F)(F)F)CCC1)c1ccncc1`, the inhibition was 8.49% (inactive).
Take `CC1=C/C(=N\OS(=O)(=O)c2ccccc2)C=CC1=O`: the inhibition is -17.6% (inactive).
For the compound `Cc1cccn2c(=O)c(/C=C(\C#N)S(=O)(=O)c3ccc(Cl)cc3)c(N3CCC(C(N)=O)CC3)nc12`, the inhibition was -5.33% (inactive).
For `COc1ccc(OCC(=O)N2CCN(C(=O)c3cccs3)CC2)cc1`, the inhibition was 49.9% (active).
The result for `COc1ccc(NC(=O)C[C@H]2C(=O)N(CCc3ccccc3)C[C@@H]2C)cc1` reads 2.26% (inactive).
Turning to `COC1=C/C(=C/c2c(N)n3nc(CC(=O)N4CCOCC4)sc3nc2=O)C=CC1=O`, the inhibition is -0.898% (inactive).
Take `N#CC(=C1SC=CS1)c1nc(-c2ccccc2)cs1`: the inhibition was -66.2% (inactive).
Regarding `CCCCCCCCN1C(=O)[C@H](CC(=O)NCC23CC4CC(CC(C4)C2)C3)C[C@@]2(C(=O)OC)CCCCC=C12`, the inhibition was 8.12% (inactive).
As for `Cc1nc2ccc(C(=O)N3CCSCC3)cc2s1`, the inhibition is -12.2% (inactive).
Then `CCOC(=O)C1(O)CC(C)=NN1C(=O)c1cccc(Br)c1` (centres undefined), with -21.3% (inactive); and `CCOC(=O)C1CCN(C(=O)Nc2ccc(C)c(Cl)c2)CC1`, with 8.32% (inactive).
In the case of `CC(OC(=O)c1ccc(-n2cnnn2)cc1)C(=O)NCc1ccccc1` (centres undefined), the inhibition is -7.1% (inactive).
`CCCCOCCCNC(=O)C[C@@H]1C[C@@]2(C(=O)OCC)CCCC=C2N(CCC2=CCCCC2)C1=O`: the inhibition is 1.45% (inactive).
Regarding `COc1ccc(N2CCN(c3ccc([N+](=O)[O-])nc3)CC2)cc1`, the inhibition is 6.82% (inactive).
The result for `C/C(Cl)=C\Cn1c(Nc2cccc(C)c2)nc2c1c(=O)n(C)c(=O)n2C` reads 22.8% (inactive); that for `COc1ccccc1N1CCN(C(=O)Cn2nnc(-c3cccs3)n2)CC1`, -14.3% (inactive); that for `CC(CNc1ccc([N+](=O)[O-])cc1)NC(=O)c1ccccc1Br` (centres undefined), 28.5% (inactive).
Consider `CC(C)(C)C(=O)Nc1cccc(-c2ccc[nH]2)n1`, for which the inhibition was -1.86% (inactive).
Turning to `Cc1ccc(C)c(C(=O)N2CCC(n3nccc3NC(=O)C3CC3)CC2)c1`, the inhibition is 5.07% (inactive).
The result for `O=C(NCCCc1ccccc1)C1CCC(=O)N(CCc2ccc(Cl)cc2)C1` (centres undefined) reads 63.7% (active); that for `CCOc1ccc(CCNC(=O)C(CC)n2nc(C)n3c(cc4sccc43)c2=O)cc1OCC` (centres undefined), 0.672% (inactive).
The result for `CC1(Cc2cccc(C#N)c2)C(=O)Nc2ccc(-c3cccc(C(F)(F)F)c3)cc21` (centres undefined) reads 17.2% (inactive).
`COc1ccc2cc(C3=CC(=O)C[C@H](c4ccc5c(c4)OCO5)C3)ccc2c1`: the inhibition was 71.7% (active).
The result for `CC(=O)c1ccc(NC(=S)N(Cc2ccccc2)C(C)C2CC2)cc1` (centres undefined) reads -3.28% (inactive).
As to `CC1(C(=O)NCc2ccccc2)CSCC(=O)N1CCCn1ccnc1` (centres undefined), the inhibition is 4.35% (inactive).
On to `CCc1ccccc1NC(=O)c1ccc2c(c1)CCN2S(C)(=O)=O`, for which the inhibition is -1.7% (inactive).
In the case of `COc1ccc(S(=O)(=O)N(CC(=O)NCc2ccco2)c2ccc(F)cc2)cc1`, the inhibition was -6.33% (inactive).
The result for `CC1CCCCC1NC(=O)/C(C#N)=C/C=C/c1ccccc1[N+](=O)[O-]` (centres undefined) reads 8.62% (inactive); that for `COc1ccc(C(C(=O)NC2CCCCC2)N(C(=O)c2snc(C(N)=O)c2N)c2ccccc2OC)cc1` (centres undefined), 48.7% (active).
Consider `CCOC(=O)[C@]12CCCC=C1N(CCC1=CCCCC1)C(=O)[C@H](CC(=O)N1CCSCC1)C2`, for which the inhibition was 7.49% (inactive).
As for `CCN(CC(=O)NCc1cccs1)C(=O)/C=C/c1ccc(C)cc1`, the inhibition was 92% (active).
For the compound `O=C(COc1ccc2ccccc2c1)N1CCN(C(=O)c2cccs2)CC1`, the inhibition is 79.7% (active).
For `CC(C)c1ccc(N2CC(C(=O)Nc3nccs3)CC2=O)cc1` (centres undefined), the inhibition is 5.79% (inactive).
Regarding `Cc1[nH]c2c(C(=O)N3CCCC(CCC(=O)NCc4ccccc4F)C3)cccc2c1C` (centres undefined), the inhibition is 2.8% (inactive).
With `O=C(CN1C(=O)NC2(CCCCC2)C1=O)N1CCN(C(=O)c2cccs2)CC1`, the inhibition was -15.2% (inactive).
As for `O=C(OCc1nnc(-c2ccccc2)o1)c1cc(=O)[nH]c2ccccc12`, the inhibition is -5.82% (inactive).
As for `COC(=O)[C@]12CCCCC=C1N(Cc1ccco1)C(=O)[C@H](CC(=O)NCC1CCCCC1)C2`, the inhibition is -6.57% (inactive).
Then `CC1(C)OC(=O)C2=C(C[C@@H](C3CCCC3)O[C@@H]2c2ccc(Cl)cc2)O1`, with -3.37% (inactive).
For `C/C(=N/NC(=O)CN1CCN(S(=O)(=O)c2ccc(Br)cc2)CC1)c1ccncc1`, the inhibition is 6.8% (inactive).
The result for `O=C(C[C@H]1CC[C@@H](NC(=O)c2ccncc2)[C@@H](CO)O1)NCC1CC1` reads -1.01% (inactive).
Take `CC(=O)CCS(=O)(=O)c1ccc(C)c(C)c1`: the inhibition was -7.62% (inactive).
Then `CC(C)(C)c1cc(CN2CCN(CCC#N)CC2)cc(C(C)(C)C)c1O`, with 1.34% (inactive); and `CC(=O)Nc1ccc(CNc2nc(NCCN(C)C)nc3cc(-c4ccccc4)sc23)cc1`, with 0.94% (inactive); and `CCOc1cc(-c2noc(CCC(=O)N3CCOCC3)n2)ccc1OC`, with -2.72% (inactive).
Consider `CCCOC(=O)c1c(NC(=O)c2cnn3c2NC(c2ccccc2)CC3C(F)(F)F)sc2c1CCCC2` (centres undefined), for which the inhibition is -7.48% (inactive).
For `N=C1C(=O)OCC1c1ccccc1NC(=O)CN1CCCCC1` (centres undefined), the inhibition was -2.7% (inactive).
`CCOc1ccc(C(C)=O)cc1COC(=O)c1cnc(Cl)c(Cl)c1`: the inhibition is 43.3% (active).
For the compound `COc1cccc(NC(=O)CS(=O)(=O)c2cn(CC(=O)N3CCOCC3)c3ccccc23)c1`, the inhibition was 3.35% (inactive).
As for `CC(C)N(Cc1ccccc1)C(=S)Nc1ccc(OC(F)F)cc1`, the inhibition was 53.9% (active).
With `COc1ccc(-c2cc(NC=O)c3ncc(-c4cc(OC)c(OC)c(OC)c4)n3c2)c(OC)c1`, the inhibition is 15.5% (inactive).
The result for `O=C(CCNS(=O)(=O)c1ccccc1)NCCSc1ccc(Br)cc1` reads 51.2% (active).
Regarding `COc1ccc(S(=O)(=O)N2CCOCC2)cc1C(=O)NC1CCCCC1`, the inhibition is 3.75% (inactive).
For `CCOC(=O)N1CCN(C(=O)CSc2nc(C)nc3c2c(=O)n(C)c(=O)n3C)CC1`, the inhibition is -7.04% (inactive).
`CCCC(c1nnnn1C(C)(C)C)N1CCN(Cc2ccccc2)CC1` (centres undefined): the inhibition was 12.5% (inactive).
The result for `CC(=O)c1ccc(OCC(=O)N(C)C2CCS(=O)(=O)C2)cc1` (centres undefined) reads -3.69% (inactive).
The result for `COc1ccc(NC(=O)/C(Cl)=C(/Cl)S(=O)Cc2ccc(C)cc2)cn1` (centres undefined) reads 68.1% (active).
In the case of `CCOc1ccc(S(=O)(=O)Nc2ccncc2)c(C)c1C`, the inhibition was -5.77% (inactive).
Turning to `O=C(COc1ccc(Cl)cc1[N+](=O)[O-])N1CCCCC1`, the inhibition is 5.52% (inactive).
For the compound `CCCCN=C1C([N+](=O)[O-])=CC=C2C1=NC1(CCCCC1)N2O`, the inhibition was 68.4% (active).
Regarding `CCc1nc2c(OCc3ccc(Cl)cc3Cl)cccn2c1N(C)C(=O)C(C)C`, the inhibition is 36.4% (inactive).
In the case of `Cc1cccc(OCC(O)CN2CCN(S(=O)(=O)c3ccc(C)cc3C)CC2)c1` (centres undefined), the inhibition is 54.6% (active).
`O/N=C(\c1ccc2c(c1)OCCO2)C1CCCCC1`: the inhibition is 4.5% (inactive).
Consider `CCc1nccn1S(=O)(=O)c1cccc([N+](=O)[O-])c1`, for which the inhibition is 2.08% (inactive).
For `CN1CCN(C(=O)c2ccc(-c3cc4nc(NCc5cccnc5)n(C)c(=O)c4s3)cc2)CC1`, the inhibition is -2.23% (inactive).
